From PubChem BioAssay (NCI)
The panel holds about 83,000 compounds, 20% with a hit somewhere; the sample as a whole holds those more often.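 How to read the values: 0–100, growth inhibition (40 = 60% inhibited); 0, no net growth; -100 to 0, cell death (-40 = 40% of starting cells died; -100 = all dead).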 Activity calls are given as the source filed them. How the source made its calls: active means growth percent below 10; inactive means the rest.

Key:
Assay in all cases: NCI-60 one-dose screen, 48 h (100 = growth as untreated, 0 = no growth, -100 = all killed)
HCT-15 colon = conditions: 10 µM unless noted
HT29 colon = conditions: 10 µM unless noted
SNB-75 CNS = conditions: 10 µM unless noted
SNB-19 CNS = conditions: 10 µM unless noted
U251 CNS = conditions: 10 µM unless noted
SK-MEL-5 melanoma = conditions: 10 µM unless noted
UACC-62 melanoma = conditions: 10 µM unless noted
SK-MEL-28 melanoma = conditions: 10 µM unless noted
LOX IMVI melanoma = conditions: 10 µM
PC-3 prostate = conditions: 10 µM unless noted

Measured: growth

N#Cc1c(-c2cccc(O)c2O)cc(-c2ccc3ccccc3c2)[nH]c1=O
inactive: HCT-15 colon 52.8% | HT29 colon 98.2% | SNB-19 CNS 41.1% | U251 CNS 40.2% | SK-MEL-5 melanoma 45.9% | UACC-62 melanoma 77.5% | SK-MEL-28 melanoma 45.7%
active: SNB-75 CNS -6.63%

Nc1nc(-c2ccccc2)c(N=Nc2ccc([N+](=O)[O-])cc2Cl)s1
inactive: HCT-15 colon 68.1% | HT29 colon 96.2% | SNB-75 CNS 85.7% | SNB-19 CNS 96.3% | U251 CNS 82.5% | SK-MEL-5 melanoma 42.5% | UACC-62 melanoma 57.8% | LOX IMVI melanoma 98% | SK-MEL-28 melanoma 89.1%

O=C(NNc1nc2cc(F)ccc2n2c(C(=O)N3CCN(C4CC4)CC3)ccc12)c1ncccn1
inactive: HCT-15 colon 10.5% | HT29 colon 39% | SNB-75 CNS 73.3% | SNB-19 CNS 30.7% | U251 CNS 16.8% | PC-3 prostate 49% | LOX IMVI melanoma 13.7% | SK-MEL-28 melanoma 30.8%
active: UACC-62 melanoma 9.28%

COc1ccc(/C=C2\C(=O)Nc3ccc(Cl)cc32)cc1OCc1ccccn1
inactive: HCT-15 colon 59.9% | HT29 colon 76.5% | SNB-75 CNS 38.1% | SNB-19 CNS 42.4% | SK-MEL-5 melanoma 52.4% | UACC-62 melanoma 20.7% | SK-MEL-28 melanoma 68%
active: U251 CNS -5.73%

NS(=O)(=O)c1ccc(-n2cc(-c3cccc(NC(=O)c4cc(C(F)(F)F)cc(C(F)(F)F)c4)c3)nn2)cc1
inactive: HCT-15 colon 85.7% | HT29 colon 46.6% | SNB-75 CNS 37.5% | SNB-19 CNS 25% | U251 CNS 11.7% | SK-MEL-5 melanoma 90.5% | UACC-62 melanoma 73.8% | SK-MEL-28 melanoma 81.5%
